In PubChem BioAssay one finds z-score and composite z-score data, which are given here for 12 compounds.

Test [1] is described as follows: HepG2 liver cancer cell viability effects, profiling panel, resazurin fluorescence, 24 h, PK04 Diversity Set (AID 1172). Further: test concentration not given here. To be noted: higher = more signal.
Test [2] can be described thus: basal S. cerevisiae growth modulation, no modifier, primary screen, OD600, strain BY4716, 24 h, basal condition (AID 1173). The note with it: OD600, 24 h, higher = more signal, called active from +8 up or from −8 down.
A short description of test [3]: MM1S myeloma cell viability, profiling panel, resazurin fluorescence, basal, 24 h, PK04 Diversity Set (AID 1174).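 Further: MM1S multiple myeloma cell line; test concentration not given here.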 The note with it: higher = more signal, called active from +8 up or from −8 down.
Test [4] addresses Dihydroorotate dehydrogenase (quinone), mitochondrial (Plasmodium falciparum (isolate 3D7)) (UniProt Q08210). In words: PfDHODH enzyme inhibitors, primary screen, biochemical, C-terminal His tag, absorbance 600 nm (AID 1175).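 Further: recombinant parasite enzyme with a five histidine tag at its C terminus; test concentration not given here.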 To be noted: DCIP absorbance 600 nm, higher = more signal, called active from +8 up or from −8 down.
The nature of test [5]: P. aeruginosa biofilm formation inhibitors, primary screen, strain PAO1, LB-PBS medium, absorbance 600 nm (AID 1176). Further: test concentration not given here. The note with it: P. aeruginosa PAO1 growth/biofilm, A600, 12 h; higher = more signal.
A short description of test [6]: S. cerevisiae RM11-1a growth modifiers, primary screen, strain RM11-1a, OD600, basal, 24 h (AID 1177).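 Further: cultures grown under basal conditions with no added stressor; test concentration not given here.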 To be noted: OD600, 24 h, higher = more signal, called active from +8 up or from −8 down.
The nature of test [7]: E. coli acrAB mutant growth effects, primary screen, E. coli filamentation inducers, strain DRC39, OD650, 24 h (AID 1178).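 Further: growth measured as culture turbidity by optical density at 650 nm; test concentration not given here.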 To be noted: higher = more signal, called active from +8 up or from −8 down.
The nature of test [8]: E. coli acrAB mutant growth effects, primary screen, E. coli filamentation inducers, strain DRC39, OD650, 48 h (AID 1179).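 Further: screen aims at cell division blockers that make cells filament.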 To be noted: E. coli DRC39 delta-acrAB growth, higher = more signal, called active from +8 up or from −8 down.
A short description of test [9]: RPMI8226 myeloma cell viability, profiling panel, resazurin fluorescence, basal, 24 h, PK04 Diversity Set (AID 1180).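 Further: RPMI8826 multiple myeloma cell line at 5000 cells per well; test concentration not given here.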 To be noted: higher = more signal.
Test [10] addresses E3 ubiquitin-protein ligase XIAP (Homo sapiens) (UniProt P98170). In words: XIAP binders, primary screen, biophysical, small-molecule microarray, fluorescence 635 nm (AID 1181).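 Further: score merges 667 nm emission and signal to noise over triplicate slides.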 The note with it: small-molecule microarray binding, higher = more signal.

Activity calls are given as the source filed them. Unless noted, how the calls were made is not given here.

E3 ubiquitin-protein ligase XIAP (Homo sapiens), sequence (P98170 whole entry, looked up): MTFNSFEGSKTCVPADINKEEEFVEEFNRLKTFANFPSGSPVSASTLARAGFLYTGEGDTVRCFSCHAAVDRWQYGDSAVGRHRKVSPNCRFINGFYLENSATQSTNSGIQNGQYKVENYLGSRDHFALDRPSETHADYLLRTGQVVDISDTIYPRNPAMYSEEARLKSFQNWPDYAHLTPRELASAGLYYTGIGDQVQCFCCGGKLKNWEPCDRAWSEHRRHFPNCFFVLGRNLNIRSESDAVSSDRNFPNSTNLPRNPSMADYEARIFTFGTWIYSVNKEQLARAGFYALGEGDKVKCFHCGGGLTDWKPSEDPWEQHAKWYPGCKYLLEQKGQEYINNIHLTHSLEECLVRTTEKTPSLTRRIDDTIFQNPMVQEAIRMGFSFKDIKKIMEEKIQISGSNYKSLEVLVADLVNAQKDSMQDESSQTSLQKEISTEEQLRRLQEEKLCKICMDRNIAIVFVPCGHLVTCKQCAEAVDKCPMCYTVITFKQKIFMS
Dihydroorotate dehydrogenase (quinone), mitochondrial (Plasmodium falciparum (isolate 3D7)), sequence (Q08210 whole entry, looked up): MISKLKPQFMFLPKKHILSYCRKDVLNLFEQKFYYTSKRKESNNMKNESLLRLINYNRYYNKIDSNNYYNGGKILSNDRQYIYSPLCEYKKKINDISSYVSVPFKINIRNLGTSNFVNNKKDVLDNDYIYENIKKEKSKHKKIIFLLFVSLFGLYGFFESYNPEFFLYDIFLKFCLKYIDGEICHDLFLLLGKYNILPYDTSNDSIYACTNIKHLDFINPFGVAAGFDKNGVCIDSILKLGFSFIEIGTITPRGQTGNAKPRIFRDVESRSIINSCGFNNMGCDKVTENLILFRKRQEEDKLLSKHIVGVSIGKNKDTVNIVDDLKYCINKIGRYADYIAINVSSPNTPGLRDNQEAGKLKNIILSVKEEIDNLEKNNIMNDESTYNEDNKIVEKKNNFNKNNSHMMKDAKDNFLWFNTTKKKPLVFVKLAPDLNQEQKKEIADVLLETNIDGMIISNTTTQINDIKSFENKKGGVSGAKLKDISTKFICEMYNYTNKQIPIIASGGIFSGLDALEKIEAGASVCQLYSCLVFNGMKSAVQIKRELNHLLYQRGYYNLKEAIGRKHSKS

For `C=CC[C@@]1(C(=O)OC)N=C(c2ccc(OCCCO)cc2)O[C@@H]1c1ccccc1N=[N+]=[N-]`, the z-score is -0.0361 in test [1]; -1.28 (inactive) in test [2]; -0.768 (inactive) in [3]; -0.043 (inactive) in test [5]; 1.72 (inactive) in test [6]; 0.906 (inactive) in [7]. Further, the z-score was -1.05 (inactive) in test [8] and -0.937 in test [9]. The composite z-score was 1.09 (inactive) in test [4] and 0.0142 in test [10].
Regarding `CCCCN1CC=CC23O[C@@H]4/C=C\CCCOC(=O)C4[C@H]2C(=O)N(C(CO)C(C)C)[C@@H]3C1=O` (stereo not given in full), the z-score in test [1] was -0.101; in test [2], 0.259 (inactive); in test [3], -0.289 (inactive); in [5] it was -0.0432 (inactive); in [6], -0.427 (inactive); in test [7], 0.116 (inactive). The figures for the z-score in [8] and in [9] were -0.091 (inactive) and -0.235, respectively. In addition, the composite z-score in test [4] is -1.4 (inactive); in test [10], -0.0393.
`COCCOC(=O)N1C(=O)[C@@]2(c3cc(C#CCCO)ccc31)[C@H](C(N)=O)[C@H]1C(=O)O[C@H](c3ccccc3)[C@H](c3ccccc3)N1[C@@H]2c1ccccc1OCCO`: the z-score was -0.231 in [1]; 1.11 (inactive) in test [2]; -2.76 (inactive) in [3]; 0.594 (inactive) in [5]; 2.34 (inactive) in test [6]; 0.354 (inactive) in test [7]. For the same compound, the z-score was 0.449 (inactive) in test [8] and -1.95 in [9]. Further, the composite z-score was 0.754 (inactive) in test [4] and -0.124 in test [10].
In the case of `C=CCC(OC(C)=O)[C@@H]1[C@@H](N(Cc2ccc(-c3ccccc3)cc2)C(=O)c2cccc3ccccc23)c2cc(OCCCO)ccc2N1C(=O)Cc1ccc(OC)cc1` (stereo not given in full), the z-score in test [1] is -0.533; in [2], 0.186 (inactive); in test [3], -0.572 (inactive); in test [5], -0.121 (inactive); in [6], -0.788 (inactive); in test [7] it was -0.0251 (inactive). The z-score in test [8] is -0.288 (inactive); in test [9] it was -0.505. In addition, the composite z-score in test [4] is -0.0892 (inactive); in test [10] it was -0.264.
As for `CC(C)NC(=O)[C@@H]1c2ccccc2C(=O)N(Cc2ccc(OC(F)(F)F)cc2)[C@H]1c1ccc(CO)cc1`, the z-score in test [1] was -1.14; in [2], 0.924 (inactive); in test [3], 0.155 (inactive); in test [5], 0.627 (inactive); in test [6], 0.91 (inactive); in test [7] it was -0.386 (inactive). For the same compound, the figures for the z-score in test [8] and in test [9] were -0.664 (inactive) and 0.808, respectively. Further, the values for the composite z-score in test [4] and in test [10] were -4.48 (inactive) and -0.16, respectively.
As for `C=CCC(OC(C)=O)[C@@H]1[C@@H](N(Cc2ccc(-c3cccc(C(F)(F)F)c3)o2)C(=O)Cc2ccc(F)cc2)c2cc(OCCCO)ccc2N1C(=O)Cc1ccc2ccccc2c1` (stereo not given in full), the z-score is 0.533 in test [1]; 0.658 (inactive) in test [2]; 0.647 (inactive) in test [3]; 1.13 (inactive) in test [5]; -0.245 (inactive) in [6]; -0.241 (inactive) in [7]. The figures for the z-score in [8] and in test [9] were -0.088 (inactive) and 0.0748, respectively. Further, the composite z-score in test [4] is -1.35 (inactive); in test [10], -0.132.
As for `C=CCOC(=O)[C@H]1[C@@H]2C(=O)O[C@@H](c3ccccc3)[C@@H](c3ccccc3)N2[C@@H](c2ccc(OCCOC(=O)[C@H]3C[C@H]4C(=O)N[C@@H](CC(C)C)C(=O)N4[C@H]3c3ccc(O)cc3)cc2)[C@]12C(=O)Nc1ccccc12`, the z-score was 0.0682 in [1]; 1.1 (inactive) in [2]; 0.407 (inactive) in [3]; 2.65 (inactive) in [5]; 2.67 (inactive) in test [6]; 0.376 (inactive) in test [7]. Besides, the results for the z-score in test [8] and in test [9] were 1.02 (inactive) and 0.862, respectively. The figures for the composite z-score in test [4] and in test [10] were -0.976 (inactive) and -0.0078, respectively.
As for `CC(C)=CCCC(C)=CC(O)C1C=CC2C(=O)NC(=O)C2N1Nc1ccccn1` (stereo not given), the z-score in test [1] was -1.33; in test [2] it was 0.386 (inactive); in test [3], -0.58 (inactive); in test [5], 1.55 (inactive); in test [6] it was -0.881 (inactive); in [7] it was -0.222 (inactive). In addition, the z-score in [8] was 0.528 (inactive); in [9], -0.754. The composite z-score is 0.242 (inactive) in test [4] and 0.0602 in [10].
On to `Cc1ccc(F)cc1S(=O)(=O)N[C@H]1CCN(Cc2ccc(OC(C)C)cc2)C1`, for which the z-score in [1] is -0.757; in test [2], -9.28 (active); in [3], -1.1 (inactive); in [5], -0.107 (inactive); in test [6] it was 0.297 (inactive); in test [7] it was -1.42 (inactive). For the same compound, the z-score in test [8] is -2.48 (inactive); in [9], -1.19. Further, the composite z-score in test [4] is -0.0588 (inactive); in [10], -0.0773.
Turning to `CC(C)=CCCC(C)=CC(O)C1C=CC2C(=O)NC(=O)C2N1Nc1ccc(Cl)cc1Cl` (stereo not given), the z-score in [1] is -1.66; in [2] it was -4.77 (inactive); in test [3] it was -1.56 (inactive); in test [5] it was 1.01 (inactive); in [6], 0.432 (inactive); in test [7], -0.0552 (inactive). Further, the z-score in test [8] is -0.797 (inactive); in test [9], -1.73. The composite z-score in [4] was 0.112 (inactive); in test [10], -0.0326.
Take `[N-]=[N+]=Nc1ccccc1C[C@]1(C(=O)N2CCOCC2)N=C(c2ccc(OCCCO)cc2)O[C@H]1c1ccccc1N=[N+]=[N-]`: the z-score is -1.37 in test [1]; -2.51 (inactive) in [2]; -3.41 (inactive) in test [3]; -0.444 (inactive) in [5]; 0.275 (inactive) in test [6]; 1.16 (inactive) in [7]. Besides, the z-score in [8] was 2.48 (inactive); in test [9], -2.65. Further, the composite z-score is -0.481 (inactive) in test [4] and 0.446 in [10].
In the case of `CC(C)C(=C=CC[C@H](O)c1ccccc1OCCO)C[C@H](O)COCc1ccccc1`, the z-score is -0.0813 in test [1]; -1.07 (inactive) in [2]; -0.271 (inactive) in test [3]; 0.731 (inactive) in [5]; -0.154 (inactive) in [6]; -0.145 (inactive) in [7]. Also, the z-score in test [8] is -0.306 (inactive); in test [9] it was -0.921. Further, the composite z-score in test [4] was -2.12 (inactive); in test [10], 0.17.
